PMC5540273 (PLoS ONE, 2017)

Tested on: DAPK1
Conditions: concentration: 1 μM, replicates: in singlicate; n = 1
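Also: KINOMEscan kinase panel screen.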

Row | SMILES | %Inh [%]
1 | COc1cc2c(cc1OC[C@@H](O)CO)ncc1c3ccc(C#N)cc3[nH]c21 | 6
2 | COc1ccc(Nc2ncc(C#N)c(Nc3ccccc3C(N)=O)n2)cc1N1CCN(C)CC1.Cl [GSK1558669] | 97.8
3 | Cc1cccc(-c2nc(-c3ccc(S(C)(=O)=O)cc3)sc2-c2ccncc2)c1 | 4
4 | COc1cc(Nc2nccc(N3CCC(NC(=O)c4cccc(NC(C)=O)c4)C3)n2)cc(OC)c1OC (centres unmarked) [GSK1379754] | 0
5 | Cc1ccc(NC(=O)c2ccnc(N3CCN(C)CC3)c2)cc1-c1ccc(C(=O)NCC2CC2)cc1 [GW775604] | 5
6 | CSc1ccc(-c2cc3ncnc(SCC(=O)O)c3s2)cc1 | 12
7 | c1ccc(-c2cc(-c3c[nH]nc3-c3ccccn3)ccn2)cc1 [GW576604] | 8
8 | O=C(Nc1n[nH]c2cc(-c3cccc(F)c3)ccc12)C1CC1 [SB-735464] | 1
9 | Cc1c(Cn2c(C)nn3c(=O)cc(N4CCOC(C)C4)nc23)cccc1C(F)(F)F (centres unmarked) [GSK2344444] | 2
10 | Cc1nnc(-c2ccc3ncc(-c4ccc(S(C)=O)cc4)n3c2)o1 (centres unmarked) | 22
11 | CN(C(=O)c1ccc(-c2cc(-c3c[nH]nc3-c3ccccn3)ccn2)cc1)C1CCOCC1 [GW810083] | 11
12 | Fc1ccc(-c2ncn(CCCN3CCOCC3)c2-c2ccccn2)cc1 [SB-211742] | 17
13 | COc1cc2c(cc1OCCN1CCN(C)CC1)ncc1c3ccc(C#N)cc3[nH]c21 | 44
14 | O=C(c1ccc(-c2cc(-c3c[nH]nc3-c3ccccn3)ccn2)cc1)N1CCOCC1 [GW812171] | 0
15 | CC(=O)Nc1ccc(COc2ccc(Nc3ccnc4cc(-c5ccccn5)ccc34)cc2)cc1.Cl [GW440148] | 0
16 | O=C(NOCC1CC1)c1ccc(F)c(F)c1Nc1ccc(I)cc1Cl | 1
17 | COc1ccc(Nc2nccc(N3CCC(NC(=O)Nc4cc(C)ccc4C)C3)n2)cc1 (centres unmarked) [GSK1379741] | 0
18 | Cc1ccc(C(=O)NCC(N)=O)cc1-n1c(C)cc(OCc2ccc(F)cc2F)c(Br)c1=O | 0

Row | SMILES | %Inh [%]
19 | Cl.Nc1ncnc2occ(-c3ccc(NC(=O)Nc4cc(C(F)(F)F)ccc4F)cc3)c12 [SB-707548] | 24
20 | Nc1nc(-c2ccc3c(N)n[nH]c3c2)cc(N2CCCC2)n1 [GSK2227430] | 0
21 | CN(C1=C(c2ccccc2)C(=O)NC1=O)c1ccccc1 [SB-334860] | 26
22 | CN1c2ccc(CNc3ccc(F)cc3)cc2-c2c(cnn2C)S1(=O)=O | 11
23 | COc1ccc(S(=O)(=O)NC2CCN(c3cc(C)nc(Nc4cccc(C#N)c4)n3)CC2)cc1.O=C(O)C(F)(F)F [GSK1653539] | 0
24 | O=c1cc(N2CCOCC2)nc2n(Cc3cccc(Cl)c3Cl)c(C3CC3)nn12 [GSK2358994] | 26
25 | N#Cc1ccc(-c2cc(-c3c[nH]nc3-c3ccccn3)ccn2)cc1 [GW693028] | 0
26 | O=C(Nc1cccc(-c2nn3ncccc3c2-c2ccnc(Nc3cccc(C(F)(F)F)c3)n2)c1)c1c(F)cccc1F [GSK299495] | 0
27 | CCc1ccnc(/C=C/c2n[nH]c3cc(Sc4ccccc4C(=O)NC)ccc23)c1 | 17
28 | Nc1nccc(-c2c(-c3ccc(F)cc3)ncn2C2CCN(CC(F)(F)F)CC2)n1 [SB-236560] | 20
29 | Cc1cn2c(=O)cc(N3CCOCC3)nc2n1Cc1cccc(Cl)c1Cl [GSK2334006] | 13
30 | COc1ccc(COc2cc(-n3cnc4ccccc43)sc2C(N)=O)cc1 [GSK1024304] | 3
31 | Fc1ccc(-c2ncn(CCCN3CCOCC3)c2-c2cccnc2)cc1 [SB-211743] | 9
32 | CN1c2ccc(NCc3ccc(F)cc3)cc2-c2c(cnn2C)S1(=O)=O | 3
33 | O=C(NCCNc1ccnc(Nc2ccc(F)cc2)n1)c1cc2ccccc2s1 [GSK1379874] | 0
34 | Cc1cccc(-c2nc(Nc3ccc4ncsc4c3)c3ccccc3n2)n1 [GW867588] | 0
35 | NCC(NC(=O)c1cc(-c2cn[nH]c2)c(-c2ccnc3[nH]ccc23)s1)c1ccccc1.O=C(O)C(F)(F)F.O=C(O)C(F)(F)F (centres unmarked) [GSK1325775] | 71

Tested on: DAPK2
Conditions: concentration: 1 μM, replicates: in singlicate; n = 1

Row | SMILES | %Inh [%]
36 | COc1cc2c(cc1OC[C@@H](O)CO)ncc1c3ccc(C#N)cc3[nH]c21 | 6
37 | COc1ccc(Nc2ncc(C#N)c(Nc3ccccc3C(N)=O)n2)cc1N1CCN(C)CC1.Cl [GSK1558669] | 98.5
38 | Cc1cccc(-c2nc(-c3ccc(S(C)(=O)=O)cc3)sc2-c2ccncc2)c1 | 0
39 | COc1cc(Nc2nccc(N3CCC(NC(=O)c4cccc(NC(C)=O)c4)C3)n2)cc(OC)c1OC (centres unmarked) [GSK1379754] | 8
40 | Cc1ccc(NC(=O)c2ccnc(N3CCN(C)CC3)c2)cc1-c1ccc(C(=O)NCC2CC2)cc1 [GW775604] | 0
41 | CSc1ccc(-c2cc3ncnc(SCC(=O)O)c3s2)cc1 | 0
42 | c1ccc(-c2cc(-c3c[nH]nc3-c3ccccn3)ccn2)cc1 [GW576604] | 0
43 | O=C(Nc1n[nH]c2cc(-c3cccc(F)c3)ccc12)C1CC1 [SB-735464] | 11
44 | Cc1c(Cn2c(C)nn3c(=O)cc(N4CCOC(C)C4)nc23)cccc1C(F)(F)F (centres unmarked) [GSK2344444] | 0
45 | Cc1nnc(-c2ccc3ncc(-c4ccc(S(C)=O)cc4)n3c2)o1 (centres unmarked) | 0
46 | CN(C(=O)c1ccc(-c2cc(-c3c[nH]nc3-c3ccccn3)ccn2)cc1)C1CCOCC1 [GW810083] | 2
47 | Fc1ccc(-c2ncn(CCCN3CCOCC3)c2-c2ccccn2)cc1 [SB-211742] | 0
48 | COc1cc2c(cc1OCCN1CCN(C)CC1)ncc1c3ccc(C#N)cc3[nH]c21 | 0
49 | O=C(c1ccc(-c2cc(-c3c[nH]nc3-c3ccccn3)ccn2)cc1)N1CCOCC1 [GW812171] | 0
50 | CC(=O)Nc1ccc(COc2ccc(Nc3ccnc4cc(-c5ccccn5)ccc34)cc2)cc1.Cl [GW440148] | 0
51 | O=C(NOCC1CC1)c1ccc(F)c(F)c1Nc1ccc(I)cc1Cl | 0
52 | COc1ccc(Nc2nccc(N3CCC(NC(=O)Nc4cc(C)ccc4C)C3)n2)cc1 (centres unmarked) [GSK1379741] | 0
53 | Cc1ccc(C(=O)NCC(N)=O)cc1-n1c(C)cc(OCc2ccc(F)cc2F)c(Br)c1=O | 0

Row | SMILES | %Inh [%]
54 | Cl.Nc1ncnc2occ(-c3ccc(NC(=O)Nc4cc(C(F)(F)F)ccc4F)cc3)c12 [SB-707548] | 14
55 | Nc1nc(-c2ccc3c(N)n[nH]c3c2)cc(N2CCCC2)n1 [GSK2227430] | 0
56 | CN(C1=C(c2ccccc2)C(=O)NC1=O)c1ccccc1 [SB-334860] | 0
57 | CN1c2ccc(CNc3ccc(F)cc3)cc2-c2c(cnn2C)S1(=O)=O | 0
58 | COc1ccc(S(=O)(=O)NC2CCN(c3cc(C)nc(Nc4cccc(C#N)c4)n3)CC2)cc1.O=C(O)C(F)(F)F [GSK1653539] | 0
59 | O=c1cc(N2CCOCC2)nc2n(Cc3cccc(Cl)c3Cl)c(C3CC3)nn12 [GSK2358994] | 12
60 | N#Cc1ccc(-c2cc(-c3c[nH]nc3-c3ccccn3)ccn2)cc1 [GW693028] | 0
61 | O=C(Nc1cccc(-c2nn3ncccc3c2-c2ccnc(Nc3cccc(C(F)(F)F)c3)n2)c1)c1c(F)cccc1F [GSK299495] | 0
62 | CCc1ccnc(/C=C/c2n[nH]c3cc(Sc4ccccc4C(=O)NC)ccc23)c1 | 0
63 | Cl.Cl.Cl.Fc1ccc(-c2ncn(C3CCNCC3)c2-c2ccnc(Nc3ccccc3)n2)cc1 [SB-238039] | 0
64 | Nc1nccc(-c2c(-c3ccc(F)cc3)ncn2C2CCN(CC(F)(F)F)CC2)n1 [SB-236560] | 0
65 | Cc1cn2c(=O)cc(N3CCOCC3)nc2n1Cc1cccc(Cl)c1Cl [GSK2334006] | 19
66 | COc1ccc(COc2cc(-n3cnc4ccccc43)sc2C(N)=O)cc1 [GSK1024304] | 10
67 | Fc1ccc(-c2ncn(CCCN3CCOCC3)c2-c2cccnc2)cc1 [SB-211743] | 0
68 | CN1c2ccc(NCc3ccc(F)cc3)cc2-c2c(cnn2C)S1(=O)=O | 12
69 | O=C(NCCNc1ccnc(Nc2ccc(F)cc2)n1)c1cc2ccccc2s1 [GSK1379874] | 0
70 | Cc1cccc(-c2nc(Nc3ccc4ncsc4c3)c3ccccc3n2)n1 [GW867588] | 0
71 | NCC(NC(=O)c1cc(-c2cn[nH]c2)c(-c2ccnc3[nH]ccc23)s1)c1ccccc1.O=C(O)C(F)(F)F.O=C(O)C(F)(F)F (centres unmarked) [GSK1325775] | 37
